Experimental data as given in PubChem BioAssay (NCATS).
“And” between values parts separate entries of the source, which are not always exact repeats. Equal values may be shown once. Records with an inconclusive call do not appear. A call without a number means that no potency is given here. The source made the active and inactive calls. Unless noted, calls follow the shape of the dose curve; as a rule, active = well fitted curve in the direction sought with a large enough effect; inconclusive = small, poorly fitted or top-dose-only effect, or another doubt; inactive = no such curve, though single readings can be large; an effect the other way counts as inactive or inconclusive.

Columns and labels:
[1] = target: 3',5'-cyclic-AMP phosphodiesterase 4B (Homo sapiens) (UniProt Q07343); assay: qHTS Assay for Inhibitors of PDE-IV (AID 607; active = well fitted activation curve with a large enough effect in the main read-out, with a control signal flat, not every such curve was filed as active; also: potency is read from the fitted curve at half-maximal effect)
Chain of 3',5'-cyclic-AMP phosphodiesterase 4B (Homo sapiens) (Q07343 whole entry, looked up): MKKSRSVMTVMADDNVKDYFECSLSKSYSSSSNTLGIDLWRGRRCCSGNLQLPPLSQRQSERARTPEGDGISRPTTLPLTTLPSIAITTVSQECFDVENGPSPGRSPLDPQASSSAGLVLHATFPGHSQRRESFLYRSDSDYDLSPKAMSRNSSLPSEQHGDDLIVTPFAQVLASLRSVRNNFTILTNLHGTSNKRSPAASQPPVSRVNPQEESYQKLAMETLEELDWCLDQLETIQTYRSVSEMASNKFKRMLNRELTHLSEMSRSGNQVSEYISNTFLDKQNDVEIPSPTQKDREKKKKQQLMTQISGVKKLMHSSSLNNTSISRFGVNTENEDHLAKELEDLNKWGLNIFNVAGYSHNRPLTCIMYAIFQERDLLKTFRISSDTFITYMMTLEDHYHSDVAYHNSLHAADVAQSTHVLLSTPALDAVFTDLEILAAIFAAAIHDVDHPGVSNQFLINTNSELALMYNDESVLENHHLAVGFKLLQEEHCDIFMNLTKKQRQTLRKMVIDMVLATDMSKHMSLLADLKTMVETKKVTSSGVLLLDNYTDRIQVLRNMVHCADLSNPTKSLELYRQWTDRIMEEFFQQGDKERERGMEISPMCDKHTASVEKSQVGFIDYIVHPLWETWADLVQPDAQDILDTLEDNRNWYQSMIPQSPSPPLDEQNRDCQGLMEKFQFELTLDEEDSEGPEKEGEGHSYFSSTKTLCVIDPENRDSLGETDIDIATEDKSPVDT
Method in brief: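 HEK293 ACTOne cells with CNG channel (1000/well), endogenous PDE4; membrane potential dye, compounds up to 22.9 uM final. Fluorescence Ex 535/Em 590; RO 20-1724 (100 uM final) as reference.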

[2] = target: Guanine nucleotide-binding protein G(i) subunit alpha-1 (Homo sapiens) (UniProt P63096); assay: qHTS Assay for Inhibitors of RGS12 GoLoco Motif Activity (Green Fluorophore) (AID 879); also: potency is read from the fitted curve at half-maximal effect
Chain of Guanine nucleotide-binding protein G(i) subunit alpha-1 (Homo sapiens) (P63096 whole entry, looked up): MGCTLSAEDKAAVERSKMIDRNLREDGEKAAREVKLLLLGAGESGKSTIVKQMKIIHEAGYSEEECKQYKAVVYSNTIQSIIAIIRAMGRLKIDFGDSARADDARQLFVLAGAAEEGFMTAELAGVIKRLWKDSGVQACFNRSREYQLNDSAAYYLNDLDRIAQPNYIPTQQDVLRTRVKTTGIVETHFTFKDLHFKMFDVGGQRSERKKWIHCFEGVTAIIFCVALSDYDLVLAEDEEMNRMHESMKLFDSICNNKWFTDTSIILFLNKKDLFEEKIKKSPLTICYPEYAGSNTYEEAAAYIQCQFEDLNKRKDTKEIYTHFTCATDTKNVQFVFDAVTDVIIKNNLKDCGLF
Method in brief: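 Fluorescence polarization assay: 50 nM Gαi1 with 10 nM FITC-labeled RGS12 GoLoco peptide in 10 mM Tris pH 7.5, 150 mM NaCl, 0.1 mM GDP, 0.05% NP40, 10 min at room temperature with compound.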

[3] = target: Cytochrome P450 3A4 (Homo sapiens) (UniProt P08684); assay: qHTS Assay for Inhibitors and Substrates of Cytochrome P450 3A4 (AID 884); also: series mostly up to about 57 µM; nearly all actives have a fitted effect of over 50% in size
Chain of Cytochrome P450 3A4 (Homo sapiens) (P08684 whole entry, looked up): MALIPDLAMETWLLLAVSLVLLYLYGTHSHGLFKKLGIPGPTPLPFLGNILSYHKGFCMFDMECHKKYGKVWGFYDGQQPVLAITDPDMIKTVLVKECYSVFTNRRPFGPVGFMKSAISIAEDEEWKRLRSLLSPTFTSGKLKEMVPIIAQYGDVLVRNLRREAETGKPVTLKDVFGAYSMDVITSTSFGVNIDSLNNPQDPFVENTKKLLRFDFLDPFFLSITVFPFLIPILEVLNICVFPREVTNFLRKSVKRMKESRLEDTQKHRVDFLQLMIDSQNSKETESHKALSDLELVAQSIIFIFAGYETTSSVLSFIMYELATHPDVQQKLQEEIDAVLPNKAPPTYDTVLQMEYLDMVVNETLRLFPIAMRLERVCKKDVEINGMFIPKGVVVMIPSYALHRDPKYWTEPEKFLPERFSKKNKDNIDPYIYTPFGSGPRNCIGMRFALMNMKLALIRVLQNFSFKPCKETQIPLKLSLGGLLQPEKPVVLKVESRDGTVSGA
Method in brief: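 20 nM human CYP3A4 with 25 uM Luciferin-PPXE (at KM) in 200 mM KPO4, preincubated 10 min with compound; NADPH regeneration started a 60 min RT reaction. Luciferin detected by luminescence, normalized to 57 uM ketoconazole as full inhibition.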

[4] = target: Cytochrome P450 2D6 (Homo sapiens) (UniProt P10635); assay: qHTS Assay for Inhibitors and Substrates of Cytochrome P450 2D6 (AID 891); also: nearly all actives have a fitted effect of over 60% in size; also: potency is read from the fitted curve at half-maximal effect
Chain of Cytochrome P450 2D6 (Homo sapiens) (P10635 whole entry, looked up): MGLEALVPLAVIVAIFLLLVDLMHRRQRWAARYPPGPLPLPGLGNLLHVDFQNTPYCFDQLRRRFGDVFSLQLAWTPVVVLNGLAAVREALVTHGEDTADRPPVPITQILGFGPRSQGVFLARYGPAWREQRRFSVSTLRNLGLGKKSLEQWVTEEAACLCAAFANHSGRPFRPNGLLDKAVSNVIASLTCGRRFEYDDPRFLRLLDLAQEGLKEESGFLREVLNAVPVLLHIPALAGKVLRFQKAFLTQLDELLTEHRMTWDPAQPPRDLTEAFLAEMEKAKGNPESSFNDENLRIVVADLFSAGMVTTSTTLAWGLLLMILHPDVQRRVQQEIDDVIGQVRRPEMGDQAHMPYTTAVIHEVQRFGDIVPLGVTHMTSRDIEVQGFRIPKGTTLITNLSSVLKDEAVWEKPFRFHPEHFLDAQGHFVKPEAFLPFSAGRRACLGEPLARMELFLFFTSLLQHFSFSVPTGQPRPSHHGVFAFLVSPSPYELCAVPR
Method in brief: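 Human CYP2D6 (5 nM) with 30 uM Luciferin-ME EGE (at Km) in 100 mM KPO4, compound preincubated 10 min, then NADPH regeneration system for 60 min at room temperature. Luciferin read by luminescence; normalized to 1.43 uM quinidine.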

[5] = target: Cytochrome P450 3A4 (Homo sapiens) (UniProt P08684); assay: qHTS Assay for Activators of Cytochrome P450 3A4 (AID 885); also: nearly all actives have a fitted effect of over 65% in size
Method in brief: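 Human CYP3A4 (20 nM) with Luciferin-PPXE at 25 uM (its KM) in 200 mM KPO4; 10 min compound preincubation, then NADPH regeneration and 60 min reaction at RT. Luciferin read by luminescence; normalized to 57 uM ketoconazole full inhibition.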

[6] = qHTS Assay for Identification of Small Molecule Antagonists for NFkB Signaling Pathway (AID 895; active = well fitted inhibition curve with a large enough effect in the signal ratio, with a control signal flat, not every such curve was filed as active; the % refers to the signal ratio; also: potency is read from the fitted curve at half-maximal effect)
Method in brief: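 ME-180 NFkB-bla cells (beta-lactamase under NFkB response element), plated overnight, treated with compound then 10 pM TNF alpha (about EC50) for 5 hrs at 37 C. LiveBLAzer FRET read at 460/530 nm emission, 405 nm excitation.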

Which Potency [1] does the source give for `Cc1scc2c1N(C(=O)CN1CCN(C)CC1)c1ccccc1NC2=O` here?
The Potency was “inactive”.

And the Potency [2]?
The Potency was “inactive”.

And the outcome [3]?
Its outcome is “inactive”.

What about the Potency [4] of the same compound?
Its Potency is 5.01 µM (active).

What does the source list for `CCn1cc(C(=O)O)c(=O)c2cc3c(cc21)OCO3`?
Potency [1]: inactive; Potency [2]: inactive; outcome [3]: inactive

With `NC(N)=NC(=O)Cc1c(Cl)cccc1Cl` as the compound, how does the Potency [1] read?
The Potency was “inactive”.

And the Potency [2]?
Its Potency is “inactive”.

What about the Potency [5] of the same compound?
Its Potency is “inactive”.

What about the Potency [4] of the same compound?
Its Potency is 0.126 µM (active).

With `CCOC(=O)c1cnc2c(cnn2CC)c1NN=C(C)C` as the compound, how does the Potency [1] read?
The Potency was 0.951 µM (active).

What about the Potency [2] of the same compound?
Its Potency is “inactive”.

And the Potency [5]?
Its Potency is “inactive”.

What does the source list for `CN(C)C(=O)Oc1ccc[n+](C)c1`?
Potency [1]: inactive; Potency [2]: inactive; outcome [3]: inactive

With `CCN1CCc2nc(N)oc2CC1` as the compound, how does the Potency [1] read?
Its Potency is “inactive”.

And the Potency [2]?
The Potency was “inactive”.

What about the Potency [5] of the same compound?
The Potency was “inactive”.

Which Potency [1] does the source give for `CN(C)C(=O)Oc1cccc([N+](C)(C)C)c1` here?
The Potency was “inactive”.

What about the Potency [2] of the same compound?
The Potency was “inactive”.

What about the outcome [3] of the same compound?
Its outcome is “inactive”.

What about the Potency [6] of the same compound?
The Potency was “inactive”.

Which Potency [1] does the source give for `CC(C)[N+](C)(CCOC(=O)C1c2ccccc2Oc2ccccc21)C(C)C` here?
The Potency was “inactive”.

What about the Potency [2] of the same compound?
The Potency was “inactive”.

What about the Potency [4] of the same compound?
Its Potency is 1.26 µM (active).

For `c1cnc(N2CCN(Cc3ccc4c(c3)OCO4)CC2)nc1`, which Potency [1] is on record?
The Potency was “inactive”.

What about the Potency [2] of the same compound?
The Potency was “inactive”.

And the Potency [5]?
Its Potency is “inactive”.

And the Potency [4]?
The Potency was 0.199 µM (active).

For `CCCN(CCC)CCc1cccc2c1CC(=O)N2`, which Potency [1] is on record?
Its Potency is “inactive”.

What about the Potency [2] of the same compound?
Its Potency is “inactive”.

What about the outcome [3] of the same compound?
Its outcome is “inactive”.

Which Potency [1] does the source give for `CN1CCN(C2=Nc3ccccc3Oc3ccc(Cl)cc32)CC1` here?
The Potency was “inactive”.

What about the Potency [2] of the same compound?
Its Potency is “inactive”.

What about the Potency [5] of the same compound?
Its Potency is “inactive”.

And the Potency [6]?
The Potency was “inactive”.

With `CC[N+](C)(C)c1cccc(O)c1` as the compound, how does the Potency [1] read?
The Potency was “inactive”.

What about the Potency [2] of the same compound?
Its Potency is “inactive”.

And the outcome [3]?
The outcome was “inactive”.

And the Potency [6]?
The Potency was “inactive”.

What does the source list for `CN(C)CCCN1c2ccccc2Sc2ccc(C(F)(F)F)cc21`?
Potency [1]: inactive; Potency [2]: inactive; Potency [4]: 794 nM (active) and 398 nM (active)

Which Potency [1] does the source give for `CCO/C([O-])=N/c1c[n+](N2CCOCC2)no1` here?
Its Potency is “inactive”.

And the Potency [2]?
Its Potency is “inactive”.

And the Potency [5]?
The Potency was “inactive”.

What about the Potency [4] of the same compound?
The Potency was “inactive”.

What does the source list for `CN(C(=O)CCCOc1ccc2[nH]c(=O)ccc2c1)C1CCCCC1`?
Potency [1]: inactive; Potency [2]: inactive; Potency [5]: inactive; Potency [4]: inactive

For `CCN(CC)CCNC(=O)c1cc(S(C)(=O)=O)ccc1OC`, which Potency [1] is on record?
Its Potency is “inactive”.

What about the Potency [2] of the same compound?
Its Potency is “inactive”.

What about the outcome [3] of the same compound?
The outcome was “inactive”.

What about the Potency [6] of the same compound?
The Potency was “inactive”.

With `O=C1NCN(c2ccccc2)C12CCN(CCCC(c1ccc(F)cc1)c1ccc(F)cc1)CC2` as the compound, how does the Potency [1] read?
Its Potency is “inactive”.

And the Potency [2]?
The Potency was “inactive”.

What about the Potency [5] of the same compound?
The Potency was “inactive”.

And the Potency [4]?
The Potency was 1.58 µM (active).

What does the source list for `CC(=O)Nc1nnc(S(N)(=O)=O)s1`?
Potency [1]: inactive; Potency [2]: inactive; outcome [3]: inactive; Potency [4]: inactive; Potency [6]: inactive

For `C[n+]1cc2c3c(ccc2c2ccc4cc5c(cc4c21)OCO5)OCO3`, which Potency [1] is on record?
Its Potency is “inactive”.

What about the Potency [2] of the same compound?
Its Potency is 12.6 µM (active).

What about the Potency [5] of the same compound?
Its Potency is “inactive”.

What about the Potency [6] of the same compound?
Its Potency is 10 µM (active).

Which Potency [1] does the source give for `Brc1c(NC2=NCCN2)ccc2nccnc12` here?
The Potency was “inactive”.

What about the Potency [2] of the same compound?
The Potency was “inactive”.

What about the Potency [5] of the same compound?
The Potency was “inactive”.

What about the Potency [6] of the same compound?
The Potency was “inactive”.

Which results are given for `CN(C)CCOC(=O)COc1ccc(Cl)cc1`?
Potency [1]: inactive; Potency [2]: inactive; Potency [5]: inactive
